Assay outcomes as filed in PubChem BioAssay.
IMPase Li cell = qHTS Assay for Identifying the Cell-Membrane Permeable IMPase Inhibitors: Potentiation with Lithium; CHO-M1 cells, IP1 TR-FRET (IP-One), carbachol + lithium; Potency, µM (highest dose often 59.4 µM), inactives show at the top dose activity, negative = IMPase inhibition, actives largely listed as inhibitors; 210,000 compounds, 0.35% hits; active = well fitted curve in the direction sought with a large enough effect; inconclusive = small, poorly fitted or top-dose-only effect, or another doubt; inactive = no such curve, though single readings can be large; an effect the other way counts as inactive or inconclusive;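 note: IP1 builds up when IMPase is blocked and the TR-FRET signal falls; potency is the fitted concentration of half-maximal effect; plate controls were basal vehicle for no effect and high inhibitor control for full effect; nearly all actives have a fitted effect of over 50% in size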
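Lithium-sensitised IP1 accumulation assay; M1-expressing CHO cells treated 30 min at 37C with compound. Competitive antibody detection by time-resolved FRET followed a 10 min room-temperature lysis step.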
PNC inhibitor = High Content Assay for Compounds that inhibit the Assembly of the Perinucleolar Compartment; PC3M PTB-GFP, PNC prevalence imaging, 16 h; stronger effect = lower value; 140,000 compounds, 3.1% hits; activity change (PNC), negative = inhibition, % at 10 µM;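 active = readout at or below -70, meaning at least 70% loss of cells showing the perinucleolar compartment, a nuclear body marking cancer cells; inconclusive = readout between -30 and a set limit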;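 note: plate controls were DMSO wells for no effect and camptothecin positive control wells for full effect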
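PC3M cells stably expressing PTB-GFP, 750–1000 cells/well, treated 16 h at 37 °C with compound (23 nl of library stock), in duplicate. After paraformaldehyde fixation and Hoechst stain, imaged at 20x; PNC prevalence scored by image analysis.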
IMPase inh = qHTS Assay for Identifying the Cell-Membrane Permeable IMPase Inhibitors; Inositol monophosphatase 1 (Rattus norvegicus), P97697; CHO-M1 cells, IP1 accumulation, HTRF TR-FRET ratio; inhibition (IP1 accumulation), % at 46.1 µM; 120,000 tested, under 10 active; AID 901, 2007; active = well fitted curve in the direction sought with a large enough effect in the signal ratio, not every such curve was filed as active; inconclusive = small, poorly fitted or top-dose-only effect, or a change in a side signal; inactive = no such curve, though single readings can be large or run the other way; the % refers to the signal ratio;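 note: cells stimulated with carbachol in lithium chloride buffer; plate controls were DMSO basal wells for no effect and reference inhibitor wells for full effect; higher means more IMPase inhibition seen as more IP1 and lower FRET ratio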
Target sequence (P97697 whole entry, looked up): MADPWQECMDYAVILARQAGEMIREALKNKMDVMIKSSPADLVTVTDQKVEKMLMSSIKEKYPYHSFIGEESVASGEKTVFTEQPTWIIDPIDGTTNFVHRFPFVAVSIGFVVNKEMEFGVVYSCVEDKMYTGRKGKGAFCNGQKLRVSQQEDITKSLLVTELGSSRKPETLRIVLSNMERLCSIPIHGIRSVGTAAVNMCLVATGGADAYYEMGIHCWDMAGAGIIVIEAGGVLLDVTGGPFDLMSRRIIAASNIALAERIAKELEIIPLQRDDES
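Measured: the HTRF emission ratio (665/620 nm) plus the 620 nm donor channel, each fitted to the Hill equation to give AC50. Cells were CHO-M1 given compounds up to 46 uM and a 30 min carbachol stimulation at 37C.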
HPGD inh = qHTS Assay for Inhibitors of HPGD (15-Hydroxyprostaglandin Dehydrogenase); 15-hydroxyprostaglandin dehydrogenase [NAD(+)] (Homo sapiens), P15428; purified HPGD, NADH fluorescence kinetic, PGE2 substrate; Potency, µM, without a hit: at the highest dose activity change, negative = inhibition, actives largely listed as inhibitors; 150,000 compounds, 4.3% hits; AID 894, 2007; note: potency is the fitted concentration of half-maximal effect
Target sequence (P15428 whole entry, looked up): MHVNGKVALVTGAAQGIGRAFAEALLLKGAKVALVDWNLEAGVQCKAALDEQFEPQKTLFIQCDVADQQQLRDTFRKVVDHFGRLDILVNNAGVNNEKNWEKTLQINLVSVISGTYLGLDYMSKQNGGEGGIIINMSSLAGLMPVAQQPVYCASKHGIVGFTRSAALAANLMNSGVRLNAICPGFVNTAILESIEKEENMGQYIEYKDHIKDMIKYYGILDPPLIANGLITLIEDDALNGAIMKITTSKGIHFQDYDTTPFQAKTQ
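20 nM HPGD preincubated 15 min at room temperature with compound in 50 mM Tris-HCl pH 8, 0.01% Tween 20. Started with 1 mM NAD+ and 30 uM prostaglandin E2; NADH fluorescence (360/450 nm) read 5 times over 30-s intervals, last minus first.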
ALDH1A1 inh = qHTS Assay for Inhibitors of Aldehyde Dehydrogenase 1 (ALDH1A1). Aldehyde dehydrogenase 1A1 (Homo sapiens), P00352. Purified ALDH1A1, NADH fluorescence, propionaldehyde substrate. Potency, µM (highest dose often 75.3 µM), without a hit: top-dose activity, negative = inhibition, actives largely listed as inhibitors. 220,000 compounds, 7.3% hits;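 note: potency is the fitted concentration of half-maximal effect; plate controls were no enzyme wells and a reference inhibitor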
12-hLO inh = qHTS Assay for Inhibitors of 12-hLO (12-human lipoxygenase); Potency, µM (highest dose often 57.1 µM), for inactives: top-dose activity change, negative = inhibition, hits mostly inhibitors; AID 1452, 2008; purified 12-hLO, xylenol orange hydroperoxide absorbance; 150,000 compounds, 0.12% hits; active = well fitted curve in the direction sought with a large enough effect; inconclusive = small, poorly fitted or top-dose-only effect, or another doubt; inactive = no such curve, though single readings can be large; an effect the other way counts as inactive or inconclusive; note: potency is the fitted concentration of half-maximal effect; nearly all actives have a fitted effect of over 55% in size
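Lipoxygenase turnover measured by absorbance at 573 and 405 nm after Fe-XO development. Human 12hLO 150 nM, arachidonate 40 uM, pH 7.0 Hepes buffer with detergent; 15 min compound preincubation, 30 min reaction.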
Starred values were filed as active, the others as inactive; ? = inconclusive; . = no result shown; [ ] = remark or other dose. Compounds with a hit are over-represented: about 11% of the library has one in this group of screens. Unless noted, calls come from the whole dose curve; as a rule, active = well fitted inhibition curve with a large enough effect (not every such curve was filed as active); inconclusive = small, poorly fitted or top-dose-only effect, or another doubt; inactive = no such curve, though single readings can be large or run the other way. Unless noted, % is set by controls: 0 for no effect and ±100 for the full control effect.

SMILES	IMPase Li cell	PNC inhibitor	IMPase inh	HPGD inh	ALDH1A1 inh	12-hLO inh
C/C(=N\NC(=O)COc1ccccc1-c1ccccc1)c1ccccn1	32%	.	.	.	2.5µM*	.
[O-]/C(=C(\C(=S)NCc1ccc2c(c1)OCO2)[n+]1ccccc1)c1ccc(Cl)s1	9%	.	.	.	16µM*	.
O=C(COc1ccccc1-c1ccccc1)NCc1ccco1	45%	.	.	.	7.1µM*	.
N[C@@H](Cc1c[nH]c2ccc([N+](=O)[O-])cc12)C(=O)O	2%	.	.	-5%	7%[13.5 µM]	4%[11.4 µM]
CC1(C)Cc2ccccc2-c2nnc(SCc3ccccc3)n21	4%	-7	11	-7%	9%	7%
Cc1c(C(=O)N2CC(C)OC(C)C2)sc2nc(-c3ccc(F)cc3)cn12 (configuration not stated)	2%[38.3 µM]	15	-4	35µM*	-12%	-1%
CCCCCCCCCCCCCCCC(N)=O	-3%	.	.	-3%	-4%	-3%
COc1cccc(N2CCN(C3C4CC5CC(C4)CC3C5)CC2)c1 (configuration not stated)	3%[38.3 µM]	?	7	-5%	?	2%
Nc1ccc2oc(-c3ccccc3Cl)cc(=O)c2c1O	2%	-26	.	?	1%	-3%[0.00818 µM]
O=C(NC(=S)NNC(=O)[C@H]1C[C@@H]1c1ccccc1)c1ccc(F)cc1	.	.	.	.	25µM*	.
COc1ccc(-c2cc(C(=O)OCC(=O)c3cccc(OC)c3)c3cccc(Cl)c3n2)cc1	.	.	0	.	.	.
COc1cccc(CC2(CO)CCN(Cc3ccc4cccc(F)c4n3)CC2)c1	.	.	.	.	2%	.
CC(C)Sc1nnc(CNC(=O)C23CC4CC(CC(C4)C2)C3)n1Cc1ccccc1	15%	-17	8	-7%	-3%	-2%
O=c1c(-c2cc(F)cc(F)c2)nc2cnc(N3CCNCC3)nc2n1Cc1ccc(F)cc1	7%	.	.	.	?	.
Cc1ccc2c(c1)c(=O)c1ccccc1n2CCCC(=O)Nc1ccc(F)cc1F	.	.	-2	.	.	.
CN1CCN(Cc2nc3ccccc3c(=O)n2Cc2nc(-c3ccc([N+](=O)[O-])cc3)cs2)CC1	.	?	-4	.	13µM*	4%
NC(=S)N/N=C/c1ccccc1OCCSc1ccc(Cl)cc1	8%	-20	.	35µM*	-6%	-40%
O=[N+]([O-])c1nn(-c2ccc3c(c2)OCCO3)n(O)c1=NCc1ccc(F)cc1	9%	84	.	20µM*	-1%	-13%
Cc1cc(Cl)ccc1NC(=O)CN1C(=O)C(=O)c2ccccc21	.	.	2	.	.	.
O=Cc1cn(CCC(=O)O)nc1-c1cccc(Br)c1	4%	.	.	.	?	.
COc1ccccc1OCC(=O)Nc1c(C(=O)c2ccc(F)cc2)oc2ccccc12	.	.	10	.	.	.
COc1ccc(NC(=O)C2CCCO2)cc1Cl (configuration not stated)	7%[38.3 µM]	18	0	16µM*	?	2%
O=C(Nc1ccc(Cl)cc1F)c1ccccc1Br	2%	-81*	.	16µM*	4%	-5%
COc1ccccc1NC(=O)CC1SC(=N)N(c2ccccc2)C1=O (configuration not stated)	3%	.	.	.	-6%	.
CCOC(=O)c1cc2c(C)[nH]c(C)c2cc(C(=O)OCC)c1=O	2%	.	.	.	25µM*	.
Cc1cccc([C@H]2[C@@H]3C=CC(C)C[C@@H]3C(=O)N2Cc2ccccc2)c1 (some centres not stated)	22%	.	.	-20%	?	-9%[0.00818 µM]
